Measured values from the supplement of paper PMC11732987, “Enantioselective OTUD7B fragment discovery through chemoproteomics screening and high-throughput optimisation” (Communications Chemistry, 2025).

How the values were obtained:
Assay in all cases: log2 ratio of Biotin-Ahx-Ub-VS probe labelling (fragment/DMSO); higher = less target engagement (more negative = stronger competition), active = hit call of the paper (q ≤ 0.05, log2 ratio ≤ -1)
Conditions in all cases: compound concentration: 200 uM; treatment time: 3 h
[1] = biological target: T1, ALG13 (UniProt Q9NP73)
T1 sequence (whole entry): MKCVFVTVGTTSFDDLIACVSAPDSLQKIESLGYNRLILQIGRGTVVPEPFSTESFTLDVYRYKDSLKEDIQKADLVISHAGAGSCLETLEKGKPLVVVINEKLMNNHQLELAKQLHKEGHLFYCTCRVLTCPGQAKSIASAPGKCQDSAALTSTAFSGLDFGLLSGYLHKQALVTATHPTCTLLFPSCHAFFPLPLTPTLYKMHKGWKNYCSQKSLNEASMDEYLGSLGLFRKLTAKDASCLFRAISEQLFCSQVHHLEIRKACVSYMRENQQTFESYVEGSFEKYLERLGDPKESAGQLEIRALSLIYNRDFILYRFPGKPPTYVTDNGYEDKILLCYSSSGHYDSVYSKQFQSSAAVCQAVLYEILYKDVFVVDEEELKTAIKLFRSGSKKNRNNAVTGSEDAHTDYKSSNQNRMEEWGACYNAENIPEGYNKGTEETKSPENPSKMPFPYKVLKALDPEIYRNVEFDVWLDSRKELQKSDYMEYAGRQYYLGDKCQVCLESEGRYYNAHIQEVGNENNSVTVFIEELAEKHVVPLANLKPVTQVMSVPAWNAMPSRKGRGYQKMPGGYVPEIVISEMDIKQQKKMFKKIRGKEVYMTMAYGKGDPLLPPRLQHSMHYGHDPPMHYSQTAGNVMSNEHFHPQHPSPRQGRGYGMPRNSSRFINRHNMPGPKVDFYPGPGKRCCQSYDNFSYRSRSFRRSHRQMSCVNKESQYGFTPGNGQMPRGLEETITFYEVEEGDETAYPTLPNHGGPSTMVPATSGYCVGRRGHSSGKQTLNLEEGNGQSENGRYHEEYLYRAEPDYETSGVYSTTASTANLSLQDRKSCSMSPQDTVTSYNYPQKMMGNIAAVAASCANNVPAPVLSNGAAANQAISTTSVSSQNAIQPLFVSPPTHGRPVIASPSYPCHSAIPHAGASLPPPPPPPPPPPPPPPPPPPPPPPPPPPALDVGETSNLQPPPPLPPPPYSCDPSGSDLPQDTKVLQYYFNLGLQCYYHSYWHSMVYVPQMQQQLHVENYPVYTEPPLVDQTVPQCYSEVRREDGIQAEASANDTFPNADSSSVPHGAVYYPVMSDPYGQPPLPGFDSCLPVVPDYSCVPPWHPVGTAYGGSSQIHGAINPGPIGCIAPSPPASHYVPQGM
In short: (§1)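 Using Biotin-Ahx-Ub-VS at 0.5 µM final for 1 h, DUBs were labelled in HEK293T lysate (495 µg per sample) that had first been treated in triplicate with fragment at 200 µM or vehicle for 3 h. NeutrAvidin enrichment, LysC and trypsin digestion and diaPASEF LC-MS/MS followed. Spectronaut label-free quantities were global-median-normalised. Values are average log2 fragment/vehicle ratios by unpaired t-test, using proteins with ≥2 unique peptides.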

[2] = biological target: ATXN3 (UniProt P54252)
ATXN3, sequence (P54252 whole entry): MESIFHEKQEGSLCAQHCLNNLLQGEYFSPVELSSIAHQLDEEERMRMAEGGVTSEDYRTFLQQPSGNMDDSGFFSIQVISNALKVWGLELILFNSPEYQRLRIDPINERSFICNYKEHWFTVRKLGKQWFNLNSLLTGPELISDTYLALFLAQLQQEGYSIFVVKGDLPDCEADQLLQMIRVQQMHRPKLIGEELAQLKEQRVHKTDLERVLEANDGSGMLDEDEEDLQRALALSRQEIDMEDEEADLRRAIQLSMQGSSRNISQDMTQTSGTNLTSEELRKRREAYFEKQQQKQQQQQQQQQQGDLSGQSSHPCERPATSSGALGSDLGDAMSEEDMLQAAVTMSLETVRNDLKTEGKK
In short: as §1

[3] = biological target: T2, BAP1 (UniProt Q92560)
T2 sequence (whole entry): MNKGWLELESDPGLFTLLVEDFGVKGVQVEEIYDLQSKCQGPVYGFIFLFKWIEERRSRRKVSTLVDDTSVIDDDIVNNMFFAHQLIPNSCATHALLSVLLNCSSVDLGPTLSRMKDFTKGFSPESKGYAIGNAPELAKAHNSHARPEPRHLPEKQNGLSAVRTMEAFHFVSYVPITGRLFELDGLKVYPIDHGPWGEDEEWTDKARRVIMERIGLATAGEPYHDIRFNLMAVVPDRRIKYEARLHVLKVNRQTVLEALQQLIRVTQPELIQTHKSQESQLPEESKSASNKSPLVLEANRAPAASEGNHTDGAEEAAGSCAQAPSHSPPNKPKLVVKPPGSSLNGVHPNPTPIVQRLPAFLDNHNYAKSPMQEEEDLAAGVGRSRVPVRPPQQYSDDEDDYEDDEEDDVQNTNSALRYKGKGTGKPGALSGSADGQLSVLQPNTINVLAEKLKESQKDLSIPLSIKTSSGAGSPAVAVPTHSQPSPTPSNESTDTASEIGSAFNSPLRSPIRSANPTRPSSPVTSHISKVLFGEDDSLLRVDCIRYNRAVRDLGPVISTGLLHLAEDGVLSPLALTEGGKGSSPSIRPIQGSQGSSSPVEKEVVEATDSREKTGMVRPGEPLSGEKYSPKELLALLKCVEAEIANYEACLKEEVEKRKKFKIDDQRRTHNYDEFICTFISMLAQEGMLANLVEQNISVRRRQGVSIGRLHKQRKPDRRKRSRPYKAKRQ
In short: as §1

[4] = biological target: EIF3F (UniProt O00303)
EIF3F, sequence (O00303 whole entry): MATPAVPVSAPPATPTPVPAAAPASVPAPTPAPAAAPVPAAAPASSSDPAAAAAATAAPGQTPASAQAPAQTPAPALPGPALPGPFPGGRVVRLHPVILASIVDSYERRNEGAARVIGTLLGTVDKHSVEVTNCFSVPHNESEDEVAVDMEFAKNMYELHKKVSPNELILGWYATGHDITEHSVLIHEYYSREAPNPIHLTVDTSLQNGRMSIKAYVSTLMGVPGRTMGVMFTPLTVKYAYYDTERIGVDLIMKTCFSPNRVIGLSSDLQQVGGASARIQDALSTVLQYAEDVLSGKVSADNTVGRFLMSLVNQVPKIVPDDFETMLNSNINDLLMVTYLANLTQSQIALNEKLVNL
In short: as §1

[5] = biological target: EIF3H (UniProt O15372)
EIF3H, sequence (O15372 whole entry): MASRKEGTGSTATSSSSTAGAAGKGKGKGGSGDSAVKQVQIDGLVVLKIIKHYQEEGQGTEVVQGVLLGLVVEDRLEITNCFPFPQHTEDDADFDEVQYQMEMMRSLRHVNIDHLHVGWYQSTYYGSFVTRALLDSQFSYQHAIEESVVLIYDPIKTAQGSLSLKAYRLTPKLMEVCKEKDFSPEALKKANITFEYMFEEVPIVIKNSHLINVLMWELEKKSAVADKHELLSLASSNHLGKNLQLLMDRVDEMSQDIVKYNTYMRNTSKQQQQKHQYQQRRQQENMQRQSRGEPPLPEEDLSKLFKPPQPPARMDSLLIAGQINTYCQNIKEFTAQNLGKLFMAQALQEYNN
In short: as §1

[6] = biological target: T3, FAM105A (UniProt Q9NUU6)
T3 sequence (whole entry): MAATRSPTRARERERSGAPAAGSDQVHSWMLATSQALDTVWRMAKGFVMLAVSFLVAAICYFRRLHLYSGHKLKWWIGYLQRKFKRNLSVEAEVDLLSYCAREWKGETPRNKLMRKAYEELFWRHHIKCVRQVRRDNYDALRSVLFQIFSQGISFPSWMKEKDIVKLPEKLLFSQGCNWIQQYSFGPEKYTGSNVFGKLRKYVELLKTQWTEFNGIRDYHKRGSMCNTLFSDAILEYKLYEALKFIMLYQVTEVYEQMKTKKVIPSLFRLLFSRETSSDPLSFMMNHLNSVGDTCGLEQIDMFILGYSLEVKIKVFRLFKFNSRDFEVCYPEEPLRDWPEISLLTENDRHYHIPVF
In short: as §1

[7] = biological target: OTUB1 (UniProt Q96FW1)
OTUB1, sequence (Q96FW1 whole entry): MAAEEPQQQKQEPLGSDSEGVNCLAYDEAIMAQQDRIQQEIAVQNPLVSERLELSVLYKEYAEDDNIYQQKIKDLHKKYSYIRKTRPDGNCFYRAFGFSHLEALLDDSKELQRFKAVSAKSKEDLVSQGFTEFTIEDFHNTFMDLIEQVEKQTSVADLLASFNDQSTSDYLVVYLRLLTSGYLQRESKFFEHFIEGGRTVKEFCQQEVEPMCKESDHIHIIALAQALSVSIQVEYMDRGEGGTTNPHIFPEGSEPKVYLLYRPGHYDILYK
In short: as §1

[8] = biological target: T4, OTUD4 (UniProt Q01804)
T4 sequence (whole entry): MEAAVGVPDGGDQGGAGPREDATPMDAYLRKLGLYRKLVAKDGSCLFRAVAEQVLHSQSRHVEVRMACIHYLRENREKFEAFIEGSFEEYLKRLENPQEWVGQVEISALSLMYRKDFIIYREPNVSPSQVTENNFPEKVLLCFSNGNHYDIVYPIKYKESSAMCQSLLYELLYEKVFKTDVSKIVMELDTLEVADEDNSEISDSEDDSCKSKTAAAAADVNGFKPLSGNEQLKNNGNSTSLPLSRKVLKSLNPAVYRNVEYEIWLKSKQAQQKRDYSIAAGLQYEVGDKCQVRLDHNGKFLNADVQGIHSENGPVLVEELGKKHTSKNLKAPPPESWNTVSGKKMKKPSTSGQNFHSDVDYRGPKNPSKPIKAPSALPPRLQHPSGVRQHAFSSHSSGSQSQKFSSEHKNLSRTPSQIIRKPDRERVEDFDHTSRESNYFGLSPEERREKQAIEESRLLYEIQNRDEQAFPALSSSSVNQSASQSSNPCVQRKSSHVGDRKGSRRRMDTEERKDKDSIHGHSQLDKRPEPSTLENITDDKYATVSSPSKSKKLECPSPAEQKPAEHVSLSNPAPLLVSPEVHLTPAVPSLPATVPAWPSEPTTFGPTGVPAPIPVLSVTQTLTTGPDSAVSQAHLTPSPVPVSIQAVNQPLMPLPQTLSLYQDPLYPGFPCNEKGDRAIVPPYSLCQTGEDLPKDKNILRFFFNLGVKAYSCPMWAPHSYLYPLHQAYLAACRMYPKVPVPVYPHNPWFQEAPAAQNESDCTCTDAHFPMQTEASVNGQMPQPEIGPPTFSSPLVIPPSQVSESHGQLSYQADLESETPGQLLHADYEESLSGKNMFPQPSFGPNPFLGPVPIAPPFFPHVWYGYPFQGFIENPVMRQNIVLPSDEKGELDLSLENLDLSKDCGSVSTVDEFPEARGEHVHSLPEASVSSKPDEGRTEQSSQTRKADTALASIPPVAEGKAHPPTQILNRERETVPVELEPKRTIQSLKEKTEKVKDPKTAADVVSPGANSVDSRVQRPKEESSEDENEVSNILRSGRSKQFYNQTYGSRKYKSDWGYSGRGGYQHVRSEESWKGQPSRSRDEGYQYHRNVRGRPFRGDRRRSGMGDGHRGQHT
In short: as §1

[9] = biological target: T5, OTUD5 (UniProt Q96G74)
T5 sequence (whole entry): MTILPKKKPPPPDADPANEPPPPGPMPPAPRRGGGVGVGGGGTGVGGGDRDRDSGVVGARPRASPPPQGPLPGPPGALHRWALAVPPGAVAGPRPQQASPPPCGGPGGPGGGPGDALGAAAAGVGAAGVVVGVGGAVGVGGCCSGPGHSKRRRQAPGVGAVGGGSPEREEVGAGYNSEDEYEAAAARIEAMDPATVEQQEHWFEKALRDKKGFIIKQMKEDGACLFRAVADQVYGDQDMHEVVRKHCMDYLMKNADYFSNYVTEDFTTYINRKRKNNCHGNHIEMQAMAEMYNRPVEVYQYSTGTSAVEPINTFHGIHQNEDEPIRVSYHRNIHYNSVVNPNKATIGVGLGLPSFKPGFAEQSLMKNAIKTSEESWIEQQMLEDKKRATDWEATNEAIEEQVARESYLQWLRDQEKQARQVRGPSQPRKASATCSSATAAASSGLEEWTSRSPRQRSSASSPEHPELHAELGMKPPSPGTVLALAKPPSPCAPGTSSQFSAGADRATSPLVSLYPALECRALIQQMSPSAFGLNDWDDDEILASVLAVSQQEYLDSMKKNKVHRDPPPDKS
In short: as §1

Measured: log2 ratio of Biotin-Ahx-Ub-VS probe labelling

O=C(CCl)N1CCCC2CCCCC21 (centres undefined)
inactive: [1] -0.21 | [2] -0.321 | [3] -0.281 | [4] -0.196 | [5] 0.299 | [6] 0.212 | [7] 0.0815 | [8] -0.106 | [9] -0.314
